# Assay results reported in PubChem BioAssay (NCATS).
# Records with an inconclusive call do not appear. Unmarked numbers belong to inactive results. Calls follow the shape of the dose curve; as a rule, active = well fitted inhibition curve with a large enough effect; inconclusive = small, poorly fitted or top-dose-only effect; inactive = no such curve, though single readings can be large or run the other way.
# Experiment: S16 Schwann cell PMP22 intronic element firefly luciferase assay (AID 624032);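 also: plate controls were DMSO for no effect and PTC124 positive control mean for full effect; nearly all actives have a fitted effect of over 30% in size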
# Conditions: S16 rat Schwann cells, PMP22 element FLuc, 24 h; series mostly up to 57.5 µM; activity change, negative = inhibition: at the top concentration
# In short: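 Rat S16 Schwann cells stably carrying firefly luciferase driven by a PMP22 intronic element, in 10% FBS, treated 24 h at 37 C. ONE-Glo luminescence normalized to PTC124 control and DMSO (0%); curves classed by r2, magnitude and activity.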
row,Compound,"activity change, negative = inhibition [%]"
1,CCCC1CCCCN1 (stereo not given),-4.85
2,CC(C)NCC(O)c1ccccc1Cl (stereo not given),-6.97
3,O=C(NC(O)C(Cl)(Cl)Cl)NC(O)C(Cl)(Cl)Cl (stereo not given),-25.6
4,CN1CCN(C(=O)O[C@H]2c3nccnc3C(=O)N2c2ccc(Cl)cn2)CC1,-7.81
5,CC(C)CC(N(C)C)C1(c2ccc(Cl)cc2)CCC1 (stereo not given),-19.5
6,C=C1CC[C@@]2(O)[C@H]3Cc4ccc(O)c5c4[C@@]2(CCN3CC2CC2)[C@H]1O5,6.58
7,CC(C)(N)Cc1ccc(Cl)cc1,11.1
8,CC(=O)Nc1cc([As](=O)(O)O)ccc1O,-7.97
9,NP(N)(=O)NC(=O)c1ccc(F)cc1,-6.03
10,CC1NCCOC1c1ccccc1 (stereo not given),1.2
11,FC(F)(F)c1cccc(C2=CCN(CCc3ccc4ccccc4c3)CC2)c1,-2.47
12,CCN(C(C)=O)c1cccc(-c2ccnc3c(C#N)cnn23)c1,-0.735
13,Clc1cccc(N2CCNCC2)c1,55.1
14,CCC(C(N)=O)N1CCCC1=O (stereo not given),-2.9
15,CN(C)CCc1ccc(O)cc1,-6.89
